# Laboratory results from PubChem BioAssay AID686978 (National Center for Advancing Translational Sciences (NCATS), 2013).
# Several values for one entry are separate records, joined by “and”; a condition that tells them apart may be missing. Equal entries are not always repeated. Hit rate of the full screen: of about 420,000 compounds, about 64,000 (15%) were called active. Not shown: some 27% with an inconclusive outcome. The call rests on the fitted dose curve; in most records, active means well fitted inhibition curve with a large enough effect; inconclusive means small, poorly fitted or top-dose-only effect; inactive means flat fitted curve, though single readings scatter. These entries were drawn from the full list. Entries that show only a call come without a potency.
# Assay: qHTS for Inhibitors of human tyrosyl-DNA phosphodiesterase 1 (TDP1): qHTS in cells in absence of CPT; further: nearly all actives have a fitted effect of over 55% in size
# Conditions: DT40 Tdp1-/- hTDP1 cells, no CPT, ATP luminescence, 48 h; activity change, negative = growth inhibition: at 46.2 µM (top of the series)
# In short: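 Chicken DT40 Tdp1-/- cells complemented with human TDP1, screened without camptothecin (DMSO vehicle only), 400 cells/well. Compounds pin-transferred, cells incubated at 37 °C for at least 48 hr. Growth read as ATP-dependent luminescence (CellTiter-Glo, 30 min at RT).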
# Potency means the concentration at half of the fitted maximal effect.
row,Compound,Potency
1,CCc1noc(C)c1C(=O)NCCN1Cc2cc(OC)ccc2OC(CC)C1 (stereo not given),inactive
2,COCCCNC(=O)CN1C(=O)CSc2ccc(S(=O)(=O)N3CCOCC3)cc21,inactive
3,CNC(=O)n1ccc(C(=O)N2CCCCC2)n1,inactive
4,Cc1cc(NS(=O)(=O)c2ccccc2)no1,inactive
5,CCOc1cc(C2C(C(=O)c3ccco3)=C(O)C(=O)N2Cc2ccccc2)ccc1O (stereo not given),inactive
6,O=C(Nc1ccc(F)cc1)c1cccnc1N1CCOCC1,inactive
7,O=S(=O)(c1ccccc1)c1nc(-c2ccccc2)oc1NCCCN1CCOCC1,inactive
8,COCCNC(=O)c1ccc(N2CCC3(CC2)OCCO3)c([N+](=O)[O-])c1,inactive
9,O=C(NCc1nnc(SCC(=O)N2CCCCCC2)o1)c1ccc(F)cc1,inactive
10,C=CCn1c(SCC(=O)NCC2CCCO2)nc2sc(C)c(C)c2c1=O (stereo not given),inactive
11,CC(C)(C)n1nc2c(c1NC(=O)c1ccc(S(=O)(=O)N3CCCC3)cc1)CS(=O)C2 (stereo not given),inactive
12,CN(C)S(=O)(=O)c1ccc(C(=O)NCC2(N3CCOCC3)CCCCC2)cc1,inactive
13,Cc1nn(Cc2ccc(F)cc2)c(C)c1NC(=O)c1noc2c1CCc1ccccc1-2,18.4 µM (active) and 16.4 µM (active)
14,C=CCn1c(SCC(=O)NCCCO)nc2sc3c(c2c1=O)CCC3,inactive
15,CCS(=O)(=O)c1ccc2c(c1)N(S(=O)(=O)c1ccccc1)CC(C(=O)O)O2 (stereo not given),inactive
16,COc1ccc(C(C#N)=C2C=CC(=NO)c3ccccc32)cc1,0.82 µM (active)
17,CC(=O)Cn1cnc2c(cnn2-c2ccccc2)c1=O,inactive
18,Cc1cc(/C=C2/SC(=O)N(CC(=O)N3CCCC3)C2=O)c(C)n1C,inactive
19,Fc1cc(Br)ccc1NC(=S)Nc1cccnc1,inactive
20,CO/N=C(\C(=O)N[C@@H]1C(=O)N2C(C(=O)O)=C(C[N+]3(C)CCCC3)CS[C@H]12)c1csc(N)n1,inactive
21,CSc1ncnc2c1ncn2CCCNCc1cccs1,inactive
22,O=C(Cc1ccc(S(=O)(=O)N2CCOCC2)s1)Nc1ccc(Br)c(C(F)(F)F)c1,25.9 µM (active)
23,O=c1c([N+](=O)[O-])cccn1Cc1ccc(F)cc1Cl,20.6 µM (active)
24,Cc1cccc(-n2ncc3c(=O)[nH]c(SCC(=O)Nc4cc(C)on4)nc32)c1,inactive
25,O=C(COC(=O)c1cc(S(=O)(=O)N2CCCCC2)ccc1Cl)NCc1ccco1,inactive
26,CS(=O)(=O)c1ccc(Cl)c(NC(=O)COC(=O)c2cccc(S(=O)(=O)N3CCCC3)c2)c1,inactive
27,CCOC(=O)c1ccc(NC(=O)CCn2c(=O)oc3ccccc32)cc1,inactive

row,Compound,Potency
1,Cc1c(C)c2ccc(OCC(=O)N3CCN(c4cccc(Cl)c4)CC3)cc2oc1=O,10.3 µM (active)
2,Cc1occc1-c1nnc(SCC(=O)NC2CCCCC2)o1,inactive
3,CCOCCCn1c(SCC(=O)Nc2ccc(CC)cc2)nc2ccccc2c1=O,13 µM (active)
4,Cc1c(C=O)c2ccccn2c1C(=O)c1ccncc1,inactive
5,CC(=O)Nc1cccc(-c2ccnc3c2CC(C)(C(=O)NCc2ccco2)O3)c1 (stereo not given),2.91 µM (active)
6,O=C(COC(=O)/C=C/c1cccc(Cl)c1)NCc1cccs1,inactive
7,CCOc1ccc(/C=N/NC(N)=S)cc1,16.4 µM (active)
8,Cc1ccc(N(CC(=O)NCC2CCCO2)C(=O)CNS(=O)(=O)c2ccc(Cl)cc2)cc1 (stereo not given),inactive
9,COc1ccc(N2C(=O)CC(Nc3ccc(F)cc3)C2=O)c([N+](=O)[O-])c1 (stereo not given),inactive
10,CCc1ccc(NC(=O)Cn2nc(C)c([N+](=O)[O-])c2C)cc1,inactive
11,SCc1nc2ccc(Cl)cc2[nH]1,3.98 µM (active)
12,N#Cc1ccc(CN2CCN(CC(=O)Nc3ccccc3C(=O)NC3CC3)CC2)cc1,inactive
13,COc1ccc(C(C(=O)NC(C)(C)C)N(C(=O)Cn2nnc3ccccc32)c2ccc(C(C)=O)cc2)cc1O (stereo not given),inactive
14,COC(=O)c1ccc2ccccc2c1OC1OC(CO)C(O)C(O)C1NC(C)=O (stereo not given),inactive
15,O=[N+]([O-])c1ccc(N2CCN(c3ccc(O)cc3)CC2)c(Cl)c1,13 µM (active)
16,CC1(c2ccccc2)NC(=O)N(CC(=O)N2CC(=O)Nc3ccccc32)C1=O (stereo not given),inactive
17,COc1cccc(C(=O)N2CCC(n3nccc3NC(=O)C3CCOC3)CC2)c1 (stereo not given),inactive
18,CCc1ccc[n+](-c2nc([O-])sc2C=O)c1,inactive
19,CC(=O)NCCC(=O)Nc1cc(S(=O)(=O)N2CCOCC2)ccc1N1CCOCC1,inactive
20,CCCCNC(=O)c1c[nH]c2ccc(S(=O)(=O)Nc3ccc(OCC)cc3)cc2c1=O,inactive
21,Cc1cccc(C(=O)N2CCN(S(=O)(=O)N3CCCCC3)CC2)c1,inactive
22,O=C(COc1ccc(/C=N/NC(=O)c2ccc(O)cc2)cc1)Nc1ccc([N+](=O)[O-])cc1,inactive
23,CCCCCCCC1(C)NC(=O)N(CC(=O)Nc2cc(C)on2)C1=O (stereo not given),inactive
24,CC1CCCN(C(C(=O)Nc2ccc(C(C)C)cc2)c2ccc3c(c2)OCO3)C1 (stereo not given),18.4 µM (active)
25,Cc1cccc(N=C2NC(=O)CS2)c1C,inactive
26,Cc1ccc(-c2csc(NC(=O)C3=COCCO3)n2)cc1C,4.11 µM (active)
27,CCCCC(CC)C(=O)Nc1ccc(Cl)cn1 (stereo not given),inactive

row,Compound,Potency
1,Cc1ccc(NC(=O)O/N=C/c2cccc([N+](=O)[O-])c2)cc1,inactive
2,COc1ccc(-c2cc(NC=O)c3ncc(-c4cccc(C(=O)N(C)C)c4)n3c2)c(OC)c1,16.4 µM (active)
3,CCCC(=O)N1c2ccccc2NC2=C(C(=O)CCC2)C1c1ccc(F)cc1 (stereo not given),inactive
4,CCN(CC)CCCNC(=O)c1cn(C)c2ccc(S(=O)(=O)N(C)C3CCCCC3)cc2c1=O,inactive
5,O=C1N(c2ccc(Cl)cc2)C(c2ccc(Cl)cc2)N2CCCN12 (stereo not given),inactive
6,COc1cc(NC(=O)CCNC(=O)Cn2ccc3ccccc3c2=O)cc(OC)c1OC,inactive
7,COc1ccc(CN2CCCC(N3CCc4ccccc4C3)C2)c(O)c1 (stereo not given),inactive
8,CN(CC(=O)Nc1ccc(S(=O)(=O)N2CCCC2)cc1)Cc1ccc(Cl)c(Cl)c1,18.4 µM (active)
9,CCN(C(=O)COC(=O)CCC(=O)c1cccs1)C1CCCCC1,inactive
10,O=C1CSC(=O)N1CCOCCN1C(=O)CSC1=O,inactive
11,Cc1cc(N2CCCC2=O)cc(C)c1S(N)(=O)=O,inactive
12,O=C(O)Cc1sc(-c2ccc(C(=O)O)cc2)nc1-c1ccccc1,inactive
13,Cc1cccc(C(=O)Nc2ccc(CC(=O)O)cc2)c1,inactive
14,Cn1c2ccccc2c(=O)c2c(=O)n(Cc3ccco3)c(COc3ccccc3)nc21,14.6 µM (active)
15,O=C(COC(=O)c1ccccn1)NNC(=O)c1ccc([N+](=O)[O-])cc1,inactive
16,COc1ccc(-c2cc(C(F)(F)F)nc(SCC(=O)Nc3ccc4c(c3)OCO4)n2)cc1OC,inactive
17,O=C(CS(=O)(=O)Cc1ccccc1)Nc1cccnc1,inactive
18,CCOC(=O)C1CCCN(C(=O)c2sc3nc(C)nc(N4CCOCC4)c3c2C)C1 (stereo not given),inactive
19,O=C(CS(=O)(=O)Cc1ccccc1)NCC1CCCO1 (stereo not given),inactive
20,Cc1cc(C)cc(NS(=O)(=O)c2ccc(F)cc2)c1,inactive
21,Cc1cccc(N2CCN(C(=O)COCc3cc(-c4ccc5c(c4)OCO5)on3)CC2)c1C,inactive
22,CCOC(=O)CN1C(=O)C(O)(CC(=O)c2ccccn2)c2ccccc21 (stereo not given),4.11 µM (active)
23,Cn1c(=O)n(C)c(=O)n(CC(=O)N2CCCCC2)c1=O,inactive
24,C[n+]1ccccc1C1CCCC/C1=N\Nc1ccc([N+](=O)[O-])cc1[N+](=O)[O-] (stereo not given),inactive
25,Brc1ccc(-c2nn[nH]n2)cc1,inactive
26,Brc1ccc(-c2noc(-c3ccccc3)n2)o1,inactive
27,CC1=NNC(=O)C1CC(=O)N/N=C/c1ccncc1 (stereo not given),inactive

row,Compound,Potency
1,O=c1c2c(nc3nc[nH]n13)CCC2,inactive
2,COc1cccc(OC)c1C(=O)N1CCN(Cc2ccccc2F)CC1,inactive
3,CCC(C)(C)NC(=O)/C=C/c1cc(OC)c(OC)c(S(=O)(=O)N2CCc3ccccc32)c1,inactive
4,CCCC[C@@H]1CN=C(N)N1CCc1cccc(F)c1,5.8 µM (active)
5,Cn1c(Cc2cccs2)nnc1SCC(=O)Nc1ccccc1,inactive
6,COc1cc(C(O)c2nc(-c3cccc(C(=O)O)c3)cs2)ccc1F (stereo not given),inactive
7,Cc1ccc(C(=O)NC(=S)NCCN2CCOCC2)cc1,inactive
8,CC1(c2nnc(-c3ccncc3)o2)CC(c2cccnc2)=NO1 (stereo not given),inactive
9,COc1cc2c(cc1OC)[C@@H](Cc1cc(OC)c(OC)c(OC)c1)[N+](C)(CCCOC(=O)CC/C=C/CCC(=O)OCCC[N+]1(C)CCc3cc(OC)c(OC)cc3[C@H]1Cc1cc(OC)c(OC)c(OC)c1)CC2 (stereo not given in full),inactive
10,O=C(CSc1nnc2n1CCCN2)c1ccccc1,inactive
11,CSCCC(NS(=O)(=O)/C=C/c1ccccc1)C(=O)N1CCC(C)CC1 (stereo not given),inactive
12,CCCCNC(=O)N1CCN(S(C)(=O)=O)CC1,inactive
13,O=C(Cn1cnc([N+](=O)[O-])n1)NCCc1ccccc1,inactive
14,CN1OC[C@@H]2CN(C(=O)c3cccnc3)[C@H](c3ccc(N4CCCCC4)cc3)C[C@@H]21,inactive
15,Cc1nc2ccccc2n1CC(=O)N/N=C/c1cccs1,inactive
16,COc1ccc(-c2c(C)cc3oc(=O)cc(-c4ccccc4)c3c2C)cc1OC,23.1 µM (active)
17,Cc1cc(NC(=O)Nc2ccccc2)n(-c2ccccc2)n1,inactive
18,COc1cccc(C2=CC(=O)C[C@H](c3ccc(F)cc3)C2)c1OC,inactive
19,COCCCNC(=O)C1CC(=O)N(CCc2ccc(F)cc2)C1 (stereo not given),inactive
20,Cc1noc(C)c1S(=O)(=O)N(CC(=O)Nc1ccc2c(c1)OCCO2)c1ccc(C(C)C)cc1,14.6 µM (active)
21,CCOC(=O)c1sc(=S)n2c1[nH]c(=O)c1ccc(C(=O)OC)cc12,5.8 µM (active)
22,CCOc1ccccc1C(=O)NCC(c1ccc(N(C)C)cc1)N1CCCC1 (stereo not given),inactive
23,O=C(Nc1ccc(S(=O)(=O)NCC2CCCO2)cc1)c1ccc(F)cc1 (stereo not given),16.4 µM (active)
24,CCOC(=O)N1CCN(Cc2nnc(-c3ccccc3Cl)o2)CC1,inactive
